Data as given in PubChem BioAssay (NCATS).
Results filed as inconclusive are left out. Values without a mark were called inactive. The source made the active and inactive calls. The call rests on the fitted dose curve.

Test: A High-Content qHTS Against Drug Library for the Identification of Small Molecules that Inhibit DYT1 Early Onset Primary Dystonia-Associated Cell Pathology (AID 1645839)
Settings: HEK293 Flp-In EGFP-delE TorsinA, punctate imaging, 48 h; series mostly up to 46.1 µM; % pathology change, negative = correction: at the top concentration
Description: Nicole Calakos M.D., Ph.D.
Duke University School of Medicine, Durham, NC
In DYT1 dystonia due to delGAG in the TOR1A gene, there is a robust and widely replicated finding of TorsinA protein mislocalization caused when the mutant protein is in excess of the wildtype protein (1-7). Stable HEK293 cell lines were created that replicate this phenomenon. Inducible expression of an EGFP-hu delE TorsinA encoding cDNA causes pronounced punctate cellular distribution. […] This phenotypic difference in EGFP-huTorsinA fusion protein distribution serves as an indicator of cell pathology. […] RNAi screen results with the assay were validated in DYT1 patient cell phenotypes, intersected with a known dystonia gene, and led to discovery of new human genetic dystonia associations.
The bioassay described herein is a high-content image screen with two readouts. The "%pathology" readout is the primary qHTS data channel, while the "cellcount" is the counterscreen qHTS channel. Desired active compounds are those that show inhibition in %pathology channel but no activity or minimal toxicity in cellcount readout.
1. Kustedjo, K., Bracey, M.H., and Cravatt, B.F. (2000). […] J. Biol. Chem. 275, 27933 - 27939.
2. Bragg, D.C., Kaufman, C.A., Kock, N., and Breakefield, X.O. (2004). Inhibition of N-linked glycosylation prevents inclusion formation by the dystonia-related mutant form of torsinA. Mol. Cell. Neurosci. 27, 417 - 426.
3. Gonzalez-Alegre, P., and Paulson, H.L. (2004). Aberrant Cellular Behavior of Mutant TorsinA Implicates Nuclear Envelope Dysfunction in DYT1 Dystonia. J. Neurosci. 24, 2593 - 2601.
4. Goodchild, R.E., and Dauer, W.T. (2004). Mislocalization to the nuclear envelope: an effect of the dystonia-causing torsinA mutation. Proc. Natl. Acad. Sci. U. S. A. 101, 847 - 852.
5. Kock, N., Allchorne, A.J., Sena-Esteves, M., Woolf, C.J., and Breakefield, X.O. (2006). RNAi blocks DYT1 mutant torsinA inclusions in neurons. Neurosci. Lett. 395, 201 - 205.
6. Hewett, J.W., Nery, F.C., Niland, B., Ge, P., Tan, P., Hadwiger, P., Tannous, B.A., Sah, D.W.Y., and Breakefield, X.O. (2008). siRNA knock-down of mutant torsinA restores processing through secretory pathway in DYT1 dystonia cells. Hum. Mol. Genet. 17, 1436 - 1445.
7. Calakos, N., Patel, V.D., Gottron, M., Wang, G., Tran-Viet, K.N., Brewington, D., Beyer, J.L., Steffens, D.C., Krishnan, R.R., and Zuchner, S. (2010). Functional evidence implicating a novel TOR1A mutation in idiopathic, late-onset focal dystonia. J. Med. Genet. 47, 646 - 650.
8. Rittiner* JE, Caffall* ZF, Hernandez-Martinez R, Sanderson SM, Pearson JL, Tsukayama KK, Liu AY, Xiao C, Tracy S, Shipman MK, Hickey P, Johnson J, Scott B, Stacy M, Saunders-Pullman R, Bressman S, Simonyan K, Sharma N, Ozelius LJ, Cirulli ET, Calakos N. Functional Genomic Analyses of Mendelian and Sporadic Disease Identify Impaired eIF2alpha Signaling as a Generalizable Mechanism for Dystonia. Neuron. 2016 Dec 21;92(6):1238-1251. doi: 10.1016/j.neuron.2016.11.012. Epub 2016 Dec 8. PMID: 27939583; PMCID: PMC5320521.
High-content, High-throughput Drug Screening Assay
The TorsinA mislocalization assay was modified from the previously published assay to accommodate compound testing in 1536 well format.1 Briefly, Flp-In T-REx 293 cells from Invitrogen in which a single copy of a cDNA is recombined into a specific genomic locus was used to create tetracycline-inducible expression of cDNA encoding either EGFP-hTOR1A (WT) or EGFP-delE hTOR1A (DYT1). WT and DYT1 cells were diluted to a concentration of 2 x 10^5 cells/mL in reduced serum media (DMEM High Glucose containing 1% tetracycline-tested FBS, 2 mM L-Glutamine, and 1% Penicillin/Streptomycin). 4 µl of WT cells and 4 µl of DTY1 cells were added to column 1 and columns 2-48, respectively, of a poly-D-lysine-coated, low base, black, clear bottom 1536 well plate (Corning, Corning, NY) using the BioRAPTR FRD Microfluidic Workstation (Beckman Coulter, Indianapolis, IN). The final cell number was 800 cells/well. […]
Potency means the concentration at half of the fitted maximal effect.

Row | Compound | % pathology change, negative = correction | Potency
1 | CC(O)C(=O)O (stereo not given) | 8.05% | 
2 | CN1[C@@H]2CC[C@H]1CC(OC(=O)c1c[nH]c3ccccc13)C2 (stereo not given in full) | -17.8% | 
3 | CC1(C)O[C@@H]2C[C@H]3[C@@H]4C[C@H](F)C5=CC(=O)CC[C@]5(C)[C@H]4[C@@H](O)C[C@]3(C)[C@]2(C(=O)CO)O1 | 1.95% | 
4 | C=C1C[C@H]2[C@@H]3C=C(C)C4=CC(=O)CC[C@]4(C)[C@H]3CC[C@]2(C)[C@@]1(OC(C)=O)C(C)=O | 1.9% | 
5 | Oc1ccc(Cl)c2cccnc12 | -18.7% | 
6 | C[C@]12CCC(=O)C=C1CC[C@H]1[C@@H]3CC[C@](O)(C(=O)CO)[C@@]3(C)C[C@H](O)[C@@]12F | -1.46% | 
7 | COC(=O)[C@@H]1CC2=CC(=O)CC[C@]2(C)[C@@]23O[C@@H]2C[C@@]2(C)[C@@H](CC[C@@]24CCC(=O)O4)[C@H]13 | 7.5% | 
8 | CN(C/C=C/c1ccccc1)Cc1cccc2ccccc12 | 1.7% | 
9 | Cc1ccnc(NS(=O)(=O)c2ccc(N)cc2)n1 | -2.44% | 
10 | CC(=O)OCC(=O)[C@@]12OC(C)(C)O[C@@H]1C[C@H]1[C@@H]3C[C@H](F)C4=CC(=O)C=C[C@]4(C)[C@@]3(F)[C@@H](O)C[C@@]12C | 6.9% | 
11 | CC(=O)OCC(=O)[C@@]12N=C(C)O[C@@H]1C[C@H]1[C@@H]3CCC4=CC(=O)C=C[C@]4(C)[C@H]3[C@@H](O)C[C@@]12C | 8.66% | 
12 | Cc1cccc(C)c1NC(=O)CN1CCN(CCCC(c2ccc(F)cc2)c2ccc(F)cc2)CC1 | 10.2% | 
13 | Nc1ccn([C@@H]2O[C@H](CO)[C@@H](O)C2(F)F)c(=O)n1 | -55.6% | 
14 | Cc1ccc(Nc2c(F)cccc2Cl)c(CC(=O)O)c1 | -9.84% | 
15 | C[C@H]1[C@H](NC(=O)/C(=N/OC(C)(C)C(=O)O)c2csc(N)n2)C(=O)N1S(=O)(=O)O (stereo in doubt) | 0.516% | 
16 | CN(C)CC/C=C1/c2ccccc2COc2ccc(CC(=O)O)cc21 | 10.8% | 
17 | CCCCCC=CCC=CCCCCCCCC(=O)OCC | -22.9% | 
18 | COc1ccc(C2C(=O)c3ccccc3C2=O)cc1 | -0.353% | 
19 | C=CCc1ccc(O)c(OC)c1 | -27.7% | 
20 | COc1cc2c(cc1OC)C(=O)C(CC1CCN(Cc3ccccc3)CC1)C2 (stereo not given) |  | 12.6 µM (active)

Row | Compound | % pathology change, negative = correction | Potency
21 | CCCCC(=O)O[C@]1(C(=O)CO)CC[C@H]2[C@@H]3CCC4=CC(=O)CC[C@]4(C)[C@H]3[C@@H](O)C[C@@]21C | 22.2% | 
22 | Nc1ccc(C(=O)O)cc1 | 6.63% | 
23 | CCCCC(CC)CN=C(N)NC(N)=NCCCCCCN=C(N)NC(N)=NCC(CC)CCCC (stereo not given) |  | 11.2 µM (active)
24 | CN1C(CCl)Nc2cc(Cl)c(S(N)(=O)=O)cc2S1(=O)=O (stereo not given) | 8.93% | 
25 | CC(C)COC(=O)c1ccc(N)cc1 | -13.1% | 
26 | CC(Cc1cccc(C(F)(F)F)c1)NCCOC(=O)c1ccccc1 (stereo not given) | -14.9% | 
27 | CCOC(=O)OC(C)OC1=C(C(=O)Nc2ccccn2)N(C)S(=O)(=O)c2ccccc21 (stereo not given) | -7.8% | 
28 | COC1=CC(=O)C[C@@H](C)[C@]12Oc1c(Cl)c(OC)cc(OC)c1C2=O | -26.7% | 
29 | Cc1c(F)c(N2CCNC(C)C2)cc2c1c(=O)c(C(=O)O)cn2C1CC1 (stereo not given) | 0.175% | 
30 | CCC(=O)c1c(O)cc(O)cc1O | -7.1% | 
31 | NC[C@H]1O[C@H](O[C@H]2[C@H](O[C@@H]3O[C@H](CO)[C@@H](O)[C@H]3O)C(O)[C@H](N)C[C@@H]2N)[C@H](N)[C@@H](O)[C@@H]1O (stereo not given in full) | 1.85% [at 9.22 µM] | 
32 | CC1(C)O[C@@H]2C[C@H]3[C@@H]4CCC5=CC(=O)CC[C@]5(C)[C@@]4(F)[C@@H](O)C[C@]3(C)[C@]2(C(=O)CCl)O1 | -16.2% | 
33 | CCCCS(=O)(=O)N[C@@H](Cc1ccc(OCCCCC2CCNCC2)cc1)C(=O)O | -5.23% | 
34 | C[C@]12C=CC(=O)C=C1CC[C@@H]1[C@@H]2[C@@H](O)C[C@@]2(C)[C@H]1CC[C@]2(O)C(=O)CO | 3.28% | 
35 | COC(=O)CCc1ccc(OCC(O)CNC(C)C)cc1 (stereo not given) | 15.1% | 
36 | CCOC(=O)n1ccn(C)c1=S | -10.6% | 
37 | COc1cc(C=C2CCC/C(=C\c3ccc(O)c(OC)c3)C2=O)ccc1O |  | 7.08 µM (active)
38 | CC(=O)CC(c1ccc([N+](=O)[O-])cc1)c1c(O)c2ccccc2oc1=O (stereo not given) | 7.99% | 
39 | CCCCC1=NC2(CCCC2)C(=O)N1Cc1ccc(-c2ccccc2-c2nn[nH]n2)cc1 | -10.9% | 
40 | C[C@@H]1C[C@H]2[C@@H]3CCC4=CC(=O)C=C[C@]4(C)[C@@]3(F)[C@@H](O)C[C@]2(C)[C@H]1C(=O)CO | 3.98% | 
